Data reported in PubChem BioAssay.
The source made the active and inactive calls.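 How the source made its calls: active means inhibition at or above 50% relative to wild type and mutant plate controls; inactive means inhibition below 50%.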

Experiment: inhibitors of Chlamydomonas gravitaxis, primary screen, whole organism, Chlamydomonas reinhardtii, WT vs cilia-less mutant, absorbance, 96-well (AID 463189);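 further: 0% = wild type cc124 cells in DMSO and 100% = ciliumless bld1 mutant cells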
Conditions: OD600 absorbance, 2 days, at 10 µM, stronger effect = higher value

inhibition, inactive:
NOCC(=O)O -13.3%
N#C/C(=C\c1c[nH]c2ccccc12)C(=O)c1ccc(O)c(O)c1 4.95%
Nc1ccc2c3c(cccc13)C(=O)NC2=O 32.5%
CCC(=O)c1ccc2c(c1)N(CCCN(C)C)c1ccccc1S2 46.1%
NCCCCCCCCCCN 2.72%
O=C(O)C1=CCNCC1 0.676%
N#Cc1c(-c2ccccc2)no[n+]1[O-] -3.89%
NCCS 8.28%
CN(C)CCCO[C@@H]1[C@H]2OC(C)(C)O[C@H]2O[C@@H]1C(O)CO (stereo partly drawn) 0.355%
COC(=O)Nc1nc2ccc(C(=O)c3cccs3)cc2[nH]1 11.2%
CN1C(=O)CC[C@H]1c1cccnc1 4.07%
NCCCNCCCCNCCCN -2.56%
Cc1cccc(C(=O)NCN2CCN(c3ccccc3C#N)CC2)c1 0.075%
CC(N)=O 0.285%
CCCCCCCCCCCCCCC[C@H](O)[C@H](N)CO 38.7%
COc1cc(C(O)C(=O)O)ccc1O (stereo not drawn) 2.56%
COC(=O)c1c(C)[nH]c(C)c1C(=O)c1ccccc1Cc1ccccc1 0.163%
S=C(S)OC1CC2CC1C1CCCC21 (stereo not drawn) 7.66%
Oc1cc2c(c(Cl)c1O)CCNCC2c1ccccc1 (stereo not drawn) 6.8%
O=C1NC(=O)C(c2ccccc2[N+](=O)[O-])=C1Nc1ccc(O)c(Cl)c1 1.1%
CC1=C(/C=C/C(C)=C/C=C/C(C)=C/C(=O)Nc2ccc(O)cc2)C(C)(C)CCC1 1.68%
NCC(O)c1ccc(O)c(O)c1 (stereo not drawn) -2.37%
Cc1ccccc1/C=C/C1=NCCN1 3.42%
